# Screening data from PubChem BioAssay.
# IDE exosite FP: exo-site inhibitors of human IDE, primary screen, biochemical, fluorescence anisotropy, probe displacement | Insulin-degrading enzyme (Homo sapiens), P14735 | AID 1259349, 2017 | purified IDE, FL-6b probe fluorescence polarization; hits give low values | 6.3% of 17,000 active | z-score at 20 µM;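 active = z-score of -3 or lower, meaning strong loss of probe binding signal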;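 note: His-tagged human IDE residues 42-1019 made in E. coli with 30 nM FL-6b probe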
# Target sequence (P14735 42-1019 limits assumed): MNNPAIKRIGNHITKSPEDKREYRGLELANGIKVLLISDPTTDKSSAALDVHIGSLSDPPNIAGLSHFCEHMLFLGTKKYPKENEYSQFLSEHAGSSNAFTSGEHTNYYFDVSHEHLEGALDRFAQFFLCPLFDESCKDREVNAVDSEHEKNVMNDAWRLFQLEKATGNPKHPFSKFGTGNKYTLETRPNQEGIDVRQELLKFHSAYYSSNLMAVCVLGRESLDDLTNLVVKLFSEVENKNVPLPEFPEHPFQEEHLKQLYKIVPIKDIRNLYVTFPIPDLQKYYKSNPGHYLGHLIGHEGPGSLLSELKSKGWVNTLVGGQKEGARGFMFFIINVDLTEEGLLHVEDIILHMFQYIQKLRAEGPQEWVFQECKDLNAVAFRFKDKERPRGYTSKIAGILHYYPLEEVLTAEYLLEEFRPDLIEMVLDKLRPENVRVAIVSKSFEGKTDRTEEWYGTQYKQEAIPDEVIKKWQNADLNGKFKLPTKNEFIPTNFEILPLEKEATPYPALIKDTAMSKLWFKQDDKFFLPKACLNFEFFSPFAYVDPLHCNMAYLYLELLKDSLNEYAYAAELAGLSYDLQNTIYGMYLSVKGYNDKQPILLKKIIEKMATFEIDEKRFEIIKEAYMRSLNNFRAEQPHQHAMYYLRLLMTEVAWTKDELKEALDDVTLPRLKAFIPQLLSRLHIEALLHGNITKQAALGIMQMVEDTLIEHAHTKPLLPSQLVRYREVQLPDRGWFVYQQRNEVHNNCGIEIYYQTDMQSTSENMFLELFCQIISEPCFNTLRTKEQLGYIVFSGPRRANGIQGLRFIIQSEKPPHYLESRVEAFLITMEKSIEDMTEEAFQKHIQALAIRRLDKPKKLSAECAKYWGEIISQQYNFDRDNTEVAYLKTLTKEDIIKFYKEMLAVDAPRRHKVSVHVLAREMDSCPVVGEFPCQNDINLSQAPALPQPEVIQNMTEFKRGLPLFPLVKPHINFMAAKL
# * marks the source's active call; other numbers are inactive results; ! = a repeat was not active. The full list was thinned out, with hits kept by preference.
SMILES,IDE exosite FP
O=C(Cc1cccnc1)N1CC(=O)N2[C@@H](CO)[C@H](c3ccc(/C=C/c4ccccc4)cc3)[C@@H]2C1,-2.7
O=C(Nc1ccccc1)N1CC(=O)N2[C@H](CO)[C@@H](c3ccc(C#Cc4cccnc4)cc3)[C@@H]2C1,3.7
CO[C@H]1CN(C)C(=O)c2ccc(NS(=O)(=O)CC(F)(F)F)cc2OC[C@@H](C)N(Cc2nccs2)C[C@H]1C,1.4
NCC[C@@H]1CC[C@H](NC(=O)NC2CCCCC2)[C@H](CO)O1,0.3
C/C=C/c1ccc([C@H]2[C@@H](CO)N3CCCCN(C(=O)NC4CCCC4)C[C@H]23)cc1,1.3
COCC#Cc1ccc([C@@H]2[C@@H](CO)N3C(=O)CN(C(=O)CN4CCOCC4)C[C@@H]23)cc1,0.15
O=C(C1CCCCC1)N1CC(=O)N2[C@H](C1)[C@@H](c1ccc(C#Cc3cccc(F)c3)cc1)[C@@H]2CO,-0.09
COc1ccc(NC(=O)N2CCCCN3[C@@H](CO)[C@H](c4ccc(-c5ccccc5F)cc4)[C@@H]3C2)cc1,-0.77
N#C[C@H]1[C@H](c2ccccc2C2=CCCCC2)[C@@H](CO)N1S(=O)(=O)c1ccccc1,1
CCS(=O)(=O)N1CC2(CN(C(=O)c3cccnc3)C2)c2c(n(C)c3cc(OC)ccc23)[C@H]1CO,1
O=C(NC1CCCCC1)N1CC(=O)N2[C@H](C1)[C@H](c1ccc(/C=C/c3ccccc3)cc1)[C@@H]2CO,-3.9*
OC[C@H]1[C@@H](c2ccc(C#CC3CCCC3)cc2)[C@@H]2CN(CCC(F)(F)F)CCCCN12,3.8
Cc1ccccc1-c1ccc([C@@H]2[C@@H](CO)N3C(=O)CN(C(=O)Nc4cccc(F)c4)C[C@H]23)cc1,-2.1
C[C@@H]1CN([C@@H](C)CO)C(=O)c2c(c3ccccc3n2C)-c2ccccc2CO[C@H]1CN(C)Cc1cccc(C(=O)Nc2ccccc2N)c1,-0.067
O=C(NC1CCCC1)N1CCCCN2[C@H](C1)[C@H](c1ccc(-c3ccccc3)cc1)[C@@H]2CO,-2.1
C[C@@H]1CCCCO[C@@H](CN(C)C(=O)c2ccncc2)[C@H](C)CN([C@H](C)CO)C(=O)c2cc(NC(=O)CCC(F)(F)F)ccc2O1,-0.31
CCCNC(=O)N1CC(=O)N2[C@@H](CO)[C@@H](c3ccc(C#Cc4cccc(OC)c4)cc3)[C@@H]2C1,-1.3
COC(=O)c1ccc(CN2CC(=O)N3[C@H](CO)[C@@H](c4ccc(-c5ccc(OC)cc5)cc4)[C@H]3C2)cc1,2.6
CN(C)C(=O)c1ccc(-c2ccc([C@@H]3[C@@H](CO)N4C(=O)CN(C(=O)C5CCC5)C[C@@H]34)cc2)cc1,-0.014
COCC(=O)NC[C@@H]1[C@H](c2ccc(C3=CCCC3)cc2)[C@@H](CO)N1C(C)=O,4.1
CCC(=O)N1CCCCN2[C@@H](CO)[C@H](c3ccc(C#Cc4cccnc4)cc3)[C@@H]2C1,-5.4*
O=C(NC1CCCC1)N1CCCCN2[C@@H](CO)[C@H](c3ccc(-c4ccccc4)cc3)[C@@H]2C1,-3*
C/C=C/c1ccc(C2[C@H]3CNC[C@@H]2N3Cc2cc(-c3ccccc3)on2)cc1 (stereo partly specified),0.067
Cc1cccc(S(=O)(=O)N2CCCCN3[C@H](CO)[C@H](c4ccc(C#CC5CC5)cc4)[C@H]3C2)c1,1.5
O=S(=O)(Cc1ccccc1)N1CCCCN2[C@@H](CO)[C@H](c3ccc(C#Cc4ccccc4)cc3)[C@@H]2C1,2.5
SMILES,IDE exosite FP
COCC(=O)N1CC(=O)N2[C@H](CO)[C@H](c3ccc(Br)cc3)[C@H]2C1,1.4
C[C@H](O)C#Cc1ccc([C@H]2[C@@H](CO)N3CCCCN(C(=O)Nc4ccccc4)C[C@H]23)cc1,1.2
COc1cccc(-c2ccc([C@H]3[C@H](CO)N4CCCCN(S(=O)(=O)c5cn(C)cn5)C[C@@H]34)cc2)c1,-0.35
O=C(c1ccc2c(c1)OCO2)N1CC(=O)N2[C@H](C1)[C@@H](c1ccc(C#CC3CCCC3)cc1)[C@@H]2CO,1.5
C[C@@H](NC(=O)C[C@H]1C[C@H]2c3cc(NS(=O)(=O)c4ccc(F)cc4)ccc3O[C@H]2[C@H](CO)O1)c1ccccc1,-0.45
CN1C(=O)c2cc(NC(=O)Nc3ccccc3Cl)ccc2OC[C@@H]2O[C@@H](CC(=O)O)CC[C@H]21,-0.86
O=C(Nc1ccccc1F)N1CCCCN2[C@H](CO)[C@H](c3ccc(/C=C/c4ccccc4)cc3)[C@H]2C1,-4.9*
O=C(c1ccccc1)N1C[C@@H]2[C@H](c3ccccc31)[C@H](CO)N2Cc1ccccn1,1.9
O=C(Nc1ccccc1)N1CC(=O)N2[C@H](CO)[C@H](c3ccc(-c4ccc(F)cc4)cc3)[C@H]2C1,2.4
Cc1cccc(-c2ccc([C@@H]3[C@H]4CN(C(=O)CN5CCOCC5)CC(=O)N4[C@H]3CO)cc2)c1,-15*
N#C[C@H]1[C@@H](c2ccccc2C2=CCCC2)[C@@H](CO)N1C(=O)CN1CCOCC1,2.5
C[C@H](CO)N1C[C@H](C)[C@H](CN(C)Cc2ccc(Oc3ccccc3)cc2)Oc2ccc(N(C)C)cc2C1=O,-4.2*
O=C1CN(S(=O)(=O)c2ccccc2)C[C@H]2[C@@H](c3ccc(C#CCc4ccccc4)cc3)[C@H](CO)N12,4.5
N#C[C@H]1[C@@H](c2ccc(-c3ccncc3)cc2)[C@@H](CO)N1C(=O)Cc1ccccc1,1.1
CC(C)(O)C#Cc1ccc([C@H]2[C@@H](CO)N3CCCCN(C(=O)c4cccc(F)c4)C[C@@H]23)cc1,1.2
O=C(Nc1ccc(F)cc1)N1CC(=O)N2[C@H](CO)[C@H](c3ccc(C#CC4CC4)cc3)[C@@H]2C1,1.4
COc1ccccc1S(=O)(=O)N1C[C@@H]2N[C@H](C1)C2c1ccc(-c2ccccc2C)cc1 (stereo partly specified),-7.9*!
CCc1cnc(N2[C@H](C#N)[C@@H](c3ccccc3C3=CCCC3)[C@@H]2CO)s1,3.1
O=C(C1CCCCC1)N1CC(=O)N2[C@H](CO)[C@H](c3ccc(-c4ccccc4F)cc3)[C@@H]2C1,-1.7
CC(C)NC[C@@H]1[C@H](c2ccc(C3=CCCCC3)cc2)[C@H](CO)N1C(=O)NC(C)C,2.7
O=C(Nc1ccccc1)N1CC(=O)N2[C@@H](CO)[C@H](c3ccc(C#CC4CC4)cc3)[C@@H]2C1,-0.6
N#C[C@@H]1[C@H](c2ccc(-c3ccccc3F)cc2)[C@H](CO)N1C(=O)C1CCOCC1,-0.72
N#C[C@@H]1[C@@H](c2ccc(-c3cccnc3)cc2)[C@H](CO)N1C(=O)C1CCC1,1.9
C/C=C/c1ccc([C@@H]2[C@H](CO)N3CCCCN(C(=O)Nc4cc(F)ccc4F)C[C@@H]23)cc1,1.2
CC(C)[C@H]1C(=O)NCCC=CC[C@H](C)Oc2ccccc2C(=O)N1C (mixture of isomers),0.33
SMILES,IDE exosite FP
CN(C)CC(=O)N1CCCCN2[C@H](CO)[C@@H](c3ccc(/C=C/c4ccccc4)cc3)[C@@H]2C1,-12*
O=S(=O)(c1ccc(F)cc1)N1CCCCN2[C@H](CO)[C@H](c3ccc(C#CC4CC4)cc3)[C@H]2C1,1
O=C(Nc1cccc(F)c1)N1CCCCN2[C@H](CO)[C@H](c3ccc(C#Cc4cccnc4)cc3)[C@@H]2C1,-1.6
O=C(c1cccc(F)c1)N1CC(=O)N2[C@H](CO)[C@@H](c3ccc(C#Cc4ccc(F)cc4)cc3)[C@H]2C1,2.1
O=C(Nc1ccccc1F)N1CCCCN2[C@H](CO)[C@H](c3ccc(C#Cc4ccccc4)cc3)[C@H]2C1,-2
CCS(=O)(=O)N1CC(=O)N2[C@H](CO)[C@@H](c3ccc(C#CCc4ccccc4)cc3)[C@@H]2C1,1.7
Cc1ccc(-c2ccc([C@@H]3[C@@H](CO)N4C(=O)CN(C(=O)Cc5ccccn5)C[C@H]34)cc2)cc1,-1.2
